BAZ2B block: inhibitors of human BAZ2B bromodomain; Q9UIF8; AlphaScreen BAZ2B-H3K14Ac peptide displacement; Potency, µM (top dose mostly 114 µM), for inactives: top-dose activity change, negative = inhibition, most hits filed as inhibitors; 360,000 tested, 4.4% active; AID 504333; note: % is set by controls: 0 for no effect and ±100 for the full control effect; nearly all actives have a fitted effect of over 60% in size
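Protein-peptide AlphaScreen: BAZ2B 50 nM, b-H3K14Ac 50 nM, 1x PBS pH 7.4 + 0.01% Tween-20. Preincubation 30 min RT; cpd 30 min RT (top 110 uM); beads 20 min RT, light-protected.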
HP1b chromo inh: blocks HP1-beta chromodomain binding to methylated histone tails; P83916; AlphaScreen HP1-beta / biotin-H3K9me3 peptide binding; Potency, µM (highest dose often 114 µM), without a hit: top-dose activity change, negative = inhibition, most hits filed as inhibitors; 390,000 tested, 0.56% active; note: nearly all actives have a fitted effect of over 70% in size
Target sequence (P83916 whole entry, looked up): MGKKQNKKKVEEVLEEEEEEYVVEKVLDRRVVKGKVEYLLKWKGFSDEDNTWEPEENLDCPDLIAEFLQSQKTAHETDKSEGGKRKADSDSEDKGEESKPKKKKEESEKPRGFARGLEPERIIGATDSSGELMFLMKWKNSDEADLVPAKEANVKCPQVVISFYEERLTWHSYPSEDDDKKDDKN
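Compound inhibition of the preformed complex between 50 nM HP1-beta and 50 nM biotinylated H3K9me3 peptide was read by AlphaScreen. Buffer was PBS pH 7.4 with 0.01% Tween-20. Incubations ran 30 min at room temperature, with 10 ug/mL donor/acceptor beads.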
G9a inh: G9a (human) methyltransferase inhibition. AID 504332. Potency, µM (series often up to 102 µM), without a hit: at the top dose activity, negative = inhibition, hits mostly inhibitors. 350,000 tested, 8.8% active. G9a H3K9 monomethylation, AlphaScreen, 2 h; note: % is set by controls: 0 for no effect and ±100 for the full control effect; nearly all actives have a fitted effect of over 75% in size
Target sequence (Q96KQ7 913-1193 limits assumed): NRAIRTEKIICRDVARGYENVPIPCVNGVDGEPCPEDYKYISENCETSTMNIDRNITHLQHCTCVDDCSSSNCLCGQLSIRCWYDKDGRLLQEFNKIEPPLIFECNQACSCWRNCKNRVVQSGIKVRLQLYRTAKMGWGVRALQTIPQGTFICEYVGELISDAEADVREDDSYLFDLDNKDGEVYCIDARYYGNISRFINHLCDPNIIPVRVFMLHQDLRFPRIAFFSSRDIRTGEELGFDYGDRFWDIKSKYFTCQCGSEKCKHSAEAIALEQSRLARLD
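Compounds were preincubated with 20 nM G9a for 15 min, after which biotinylated H3K9 peptide (500 nM) and SAM (20 uM) started a 2 h room-temperature reaction. Monomethylated product was quantified by antibody-based AlphaScreen chemiluminescence.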
JMJD2A Tudor inh: blocks the human JMJD2A Tudor domain. O75164. AlphaScreen JMJD2A-Tudor / H3K4me3 peptide binding. Potency, µM (titrated, usually from 114 µM), for inactives: at the top dose activity change, negative = inhibition, usual class: inhibitors. 390,000 tested, 4.4% active. AID 504339; note: % is set by controls: 0 for no effect and ±100 for the full control effect; nearly all actives have a fitted effect of over 50% in size
12-LOX inh: ALOX12 (human) lipoxygenase inhibition; P18054; AID 1671190; 580,000 tested, 1.1% active; purified 12hLO, xylenol orange hydroperoxide absorbance; Potency, µM (doses to about 108 µM), inactives show at the top dose activity change, negative = inhibition, hits mostly inhibitors; note: % is set by controls: 0 for no effect and ±100 for the full control effect
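Purified human 12hLO (150 nM final) in 25 mM Hepes, 0.01% Triton X-100, pH 7.0 was preincubated 15 min at room temperature with compound. Then 40 uM arachidonic acid was added, 30 min. Hydroperoxide was read by Fe-XO absorbance ratio 573/405 nm.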
PLK1 PBD inh: blocks phosphopeptide binding to human PLK1 polo-box domain | P53350 | Plk1 PBD binding of FITC phosphopeptide, fluorescence polarization | Potency, µM, without a hit: max response, negative = inhibition, usual class: inhibitors | 360,000 tested, 2.8% active | AID 720504; note: series mostly up to about 57 µM; % is set by controls: 0 for no effect and ±100 for the full control effect; nearly all actives have a fitted effect of over 65% in size
* hit, by the source's call; ? = inconclusive; . = no result shown; ! = repeats disagree; [ ] = dose if it differs, or a comment. In the library only some 9% were active in any assay of this set; here they are far more common. Calls come from the whole dose curve; as a rule, active = well fitted curve in the direction sought with a large enough effect; inconclusive = small, poorly fitted or top-dose-only effect, or another doubt; inactive = no such curve, though single readings can be large; an effect the other way counts as inactive or inconclusive. Potency is the fitted concentration of half-maximal effect.

SMILES	BAZ2B block	HP1b chromo inh	G9a inh	JMJD2A Tudor inh	12-LOX inh	PLK1 PBD inh
O=C(O)C1Nc2c(Cl)cc(Cl)cc2C2C=CCC12 (stereo not drawn)	25.1µM*	28.2µM*	.	22.4µM*	.	7.52µM*
O=C(NC(=O)c1ccc(Cl)cc1)Nc1cc(N2CCCCC2)ncn1	.	-18.5%	.	79.4µM*	-23.9%	26.7µM*
N#Cc1ccc(CN2CCC3(Cc4ccccc4CNC3=O)C2)cc1 (stereo not drawn)	.	.	.	.	0.4%[6.33 µM]	.
COc1ccccc1-c1n[nH]c(=S)n1N	?	15.6%	12.6µM*	?	14.1µM*	0.1%
Cc1ccc(OCCC(=O)OCC(=O)Nc2cc(C)cc(C)c2)cc1	-8.4%	26.6%	-6.4%	-3.9%	-0.4%	-7.0%
COc1ccc(C2c3c(oc4ccccc4c3=O)C(=O)N2CCN2CCOCC2)cc1OC (stereo not drawn)	.	13.8%	.	2.3%	3.2%	-2.6%
Nc1nc(Nc2ccccc2F)sc1C(=O)c1ccccc1	44.7µM*	-12.5%	10.5%[0.501 µM]	?	-11.5%	-3.0%
CCNc1nc(NCC)n2c(SCC(=O)Nc3ccc(F)cc3)nnc2n1	?	9.9%	?	-17.8%	-22.0%	-13.2%
S=c1[nH]cc(Oc2ccc(Cl)cc2Cl)c(=S)[nH]1	.	-23.9%	.	?	?	?
CCCCNc1ccc(S(=O)(=O)c2cccc([N+](=O)[O-])c2)cc1[N+](=O)[O-]	?	37.8%	7.94µM*	-3.5%	-21.6%	3.9%
COc1ccc(CCN(C)C(=O)c2cc(-c3ccccc3)nc3ccccc23)cc1OC	?	25.1%	39.8µM*	-9.5%	-1.2%	-0.4%
Cc1ccc(OCC(=O)Nc2ccc3c4c(cccc24)CC3)c(C)c1	3.3%	-3.6%	10.8%[59 µM]	-12.8%	-12.4%	-10.5%
ClC(/C=N/N1CCN(Cc2ccccc2)CC1)=C/c1ccccc1	.	.	.	.	-28.5%	.
CCOC(=O)c1ccc(NC(=S)NNC(=O)C2(C)CC2(Cl)Cl)cc1 (stereo not drawn)	11.2%	-1.6%	10µM*	-18.1%	267.1%	-19.3%
COc1ccc(-c2n(CC(=O)OC3CC(C)CCC3C(C)C)c3ccccc3[n+]2C)cc1 (stereo not drawn)	?	24.4%	1.12µM*	-11.1%	-13.2%	-5.3%
Cc1cc(C)n2c(NC3CCCCC3)c(-c3cccnc3)nc2n1	.	.	.	.	-5.4%	-13.9%
Cc1ccc(NC(=S)NC(=O)C2CC2)cc1Cl	-2.8%	57.0%	?	1.0%	?	-3.9%
COc1ccc(-c2ccc3c(N)c(C(=O)NC(C)C)sc3n2)cc1OC	-0.7%	76.5%	-43.7%	23.5%	?	3.3%
O=C(O)CC(c1ccccc1)c1ccc2c(c1)OCO2 (stereo not drawn)	.	.	.	.	-15.4%	0.5%
CCOC(=O)c1c(C)[nH]c(C)c1S(=O)(=O)N1CCC(C(=O)Nc2ccc(C)c(N(C)C)c2)CC1	-35.4%	21.7%	?	-19.2%	-18.5%	.
COc1ccc(-n2nc3cc(C)c(N)c(Br)c3n2)cc1	-3.4%	-25.9%	?	-15.8%[11.4 µM]	28.2µM*	3.77µM*
O=[N+]([O-])c1ccc(N2CCN(C(=S)c3cccc([N+](=O)[O-])c3)CC2)cc1	56.2µM*	11.2µM*	2µM*	?	-0.3%	2.38µM*
CC(=O)NCCC(=O)Nc1cc(S(=O)(=O)N2CCCCC2)ccc1N1CCN(C)CC1	10.1%	5.7%	50.1µM*	?	2.6%	-11.7%
CN(C)CC1CCC/C(=C\c2ccc(OC(=O)/C=C/c3ccc(Cl)c(Cl)c3)cc2)C1=O (stereo not drawn)	.	0.2%	.	-12.5%	-23.5%	-18.6%
C#CCOCCOCCOCCNc1nc(N2CCN(C(=O)CCCCCCCCCCNC(=O)[C@@H](CCC(=O)O)n3cc(CCCCCN)nn3)CC2)nc(N2CCN(C(=O)CCCCCCCCCCNC(=O)[C@H](CO)n3cc(CCCSC)nn3)CC2)n1	?	28.0%	-10.6%[2.33 µM]	44.7µM*	.	?
SMILES	BAZ2B block	HP1b chromo inh	G9a inh	JMJD2A Tudor inh	12-LOX inh	PLK1 PBD inh
S=C(c1ccc(N2CCOCC2)cc1)N1CCOCC1	3.1%	-30.3%	?	-21.5%	?	26.7µM*
O=C(NCCc1ccccc1)/C(=C/c1ccco1)c1ccccc1	?	-18.0%	10µM*	-32.7%	?	-12.4%
CCN1CCC2(CC1)C(C#N)=C(N)Oc1c2sc2nc(C)cc(C)c12	-24.4%	29.5%	?	-10.9%	?	-14.7%
CCN1CCN(c2ccc(S(=O)(=O)N3CCOCC3)cc2NC(=O)c2ccc(C)c(C)c2)CC1	4.0%	20.1%	6.4%[2.33 µM]	-10.1%	-24.1%	-5.7%
COc1cccc(CNC(N)=O)c1	.	.	.	.	-1.3%	.
COc1ccc(S(=O)(=O)N2CCCCCC2)cc1NC(=O)Cc1cc(OC)c(OC)c(OC)c1	3.8%	20.4%	-1.9%[59 µM]	-12.9%	18.7%	-5.1%
CCC(=O)Nc1nc2nc(C)cc(=O)n2[nH]1	56.2µM*	4.8%	-19.8%[59 µM]	31.6µM*	?	-1.2%
COc1ccccc1NC(=O)c1cccc(N2C(=O)C3C4C=CC(C4)C3C2=O)c1 (stereo not drawn)	-2.9%[57.1 µM]	29.8%	-0.9%	-16.8%	3.9%	-22.0%
COc1ccc(C=NNC(=O)CCCCC(=O)NN=Cc2ccc(OC)cc2)cc1	.	39.6%	.	-15.2%	2.0%	-0.8%
Nc1ccccc1Nc1c(F)c(F)nc(F)c1Cl	?	12.8%	12.6µM*	-32.9%	-1.0%	-2.5%
COc1ccccc1NC(=O)Cc1csc(NC(=S)Nc2ccc(C)cc2)n1	-4.1%	-10.8%	-14.2%	-25.9%	10µM*	-12.3%
COc1cccc(C(=O)n2cnnc2N)c1OC	0.2%	23.9%	17.3%[12.7 µM]	-11.9%	-4.4%	-6.3%
CSc1ccc(C(=O)C2CCCN(C(=O)c3nn(C)c(=O)c4ccccc34)C2)cc1 (stereo not drawn)	-13.6%	?	28.2µM*	-32.8%	-2.4%	23.8µM*
S=C(Nc1ccc2c(c1)OCCO2)Nc1ccccc1Cl	-17.6%	1.0%	79.4µM*	-7.5%	?	-25.8%
CCN1c2ccccc2NC2=C(C(=O)CC(C)(C)C2)C1c1ccccc1 (stereo not drawn)	.	.	.	.	-0.6%	.
CC1CC1C(=O)Nc1nc(-c2ccccn2)cs1 (stereo not drawn)	?	?	8.91µM*	56.2µM*	?	?
CCCC(O)(c1ccc(Cl)cc1)C(CN1CCOCC1)c1ccc(Cl)cc1 (stereo not drawn)	-32.2%	51.7%	-26.7%	-28.0%	?	-5.6%
Cc1ccc(C2C3=C(COC3=O)Nc3n[nH]c(C)c32)cc1C (stereo not drawn)	.	.	.	.	3.4%	.
CC(C)(C)c1ccc(S(=O)(=O)Nc2ccccn2)cc1	-11.0%	49.0%	.	1.4%	-16.1%	-3.3%
CSc1ccc(/C=N/NC(=O)CN2CCN(Cc3ccc(Cl)cc3)CC2)cc1	19.3%	?	-6.7%[59 µM]	-21.3%[57.1 µM]	28.9%	?
Cn1cccc1Cc1nnc(SCC(=O)Nc2ccc(F)cc2)n1-c1ccc(F)cc1	?	-16.8%	44.7µM*	?	393.6%	23.8µM*
O=C(Oc1ccc2c(c1)O/C(=C\C=C\c1ccccc1)C2=O)c1cccs1	.	.	.	.	-22.7%	.
CCNC(=O)N1CCCCC1c1nc(CCOc2ccc(F)cc2)no1 (stereo not drawn)	.	.	.	.	16.3%	.
CC1CCCC(NC(=O)COC(=O)Cc2cn3ccsc3n2)C1C (stereo not drawn)	1.7%	8.7%	50.1µM*	-21.2%	?	1.3%
O=C(CCN1C(=O)/C(=C/c2ccccc2Cl)SC1=S)N1CCOCC1	?	31.8%	?	-15.2%	-8.8%	-12.7%

Source: PubChem (National Center for Advancing Translational Sciences (NCATS))
